Only some compounds are listed: those with a hit (about 5% of all), similar ones and a draw of the others.
SENP6 inh: inhibitors of human SENP6 protease | Recombinant SENP6 catalytic domain, aminoluciferin luminescence | AID 2599 | inhibition, % at 10 µM | 330,000 compounds, 1.8% hits;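 active = inhibition above about 50% at the single tested dose, limit read from the data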;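 note: plate controls were DMSO wells with enzyme for no effect and DMSO wells lacking enzyme for full effect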
AHR act: activators of human aryl hydrocarbon receptor. 320,000 compounds, 2.5% hits. P35869. AHR-responsive luciferase reporter cells, luminescence. activation, % at 5 µM; in the data active = activation above about 47%;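 note: 0% = vehicle wells and 100% = reference agonist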
SENP7 inh: SENP7 protease inhibition; AID 434973; recombinant SENP7, Z-RLRGG-aminoluciferin luminescence, 40 min; 330,000 compounds, 1.5% hits; Q9BQF6; inhibition, % at 5 µM;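 active = inhibition above about 50% at the single test dose, limit read from the data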;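 note: plate controls were DMSO with enzyme for no effect and no enzyme buffer wells for full effect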
SENP8 block-1: blocks human SENP8 cleavage of Nedd8 substrate. Q96LD8. recombinant SENP8, Nedd8 substrate fluorescence. inhibition, % at 20 µM. 360,000 compounds, 0.64% hits; in the data active = inhibition mostly above about 40%, no sharp cut-off; inactive = mostly below about 27%
Target sequence (Q96LD8 whole entry, looked up): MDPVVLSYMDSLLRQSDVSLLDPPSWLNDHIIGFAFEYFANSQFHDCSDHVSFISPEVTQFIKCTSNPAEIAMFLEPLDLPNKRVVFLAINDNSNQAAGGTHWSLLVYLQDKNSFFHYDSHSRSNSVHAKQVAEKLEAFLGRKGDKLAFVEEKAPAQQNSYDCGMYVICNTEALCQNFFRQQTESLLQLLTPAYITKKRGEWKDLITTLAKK
SENP8 block-2: SENP8 protease inhibition. Q96LD8. purified SENP8, Z-RLRGG-aminoluciferin cleavage, luminescence. inhibition, % at 10 µM. 330,000 compounds, 1.2% hits. AID 2540; in the data active = inhibition above about 50%
EBI2 block: blocks human EBI2 receptor beta-arrestin signaling; P32249; EBI2 beta-arrestin recruitment, luminescence, 7a,25-OHC stimulated; inhibition, % at 5 µM; 360,000 compounds, 0.81% hits; AID 651636; in the data active = inhibition above about 38%;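 note: enzyme fragment complementation signal reports receptor beta-arrestin coupling in cells; 0% = agonist plus DMSO wells and 100% = wells without agonist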
Target sequence (P32249 whole entry, looked up, the tested form may be a part): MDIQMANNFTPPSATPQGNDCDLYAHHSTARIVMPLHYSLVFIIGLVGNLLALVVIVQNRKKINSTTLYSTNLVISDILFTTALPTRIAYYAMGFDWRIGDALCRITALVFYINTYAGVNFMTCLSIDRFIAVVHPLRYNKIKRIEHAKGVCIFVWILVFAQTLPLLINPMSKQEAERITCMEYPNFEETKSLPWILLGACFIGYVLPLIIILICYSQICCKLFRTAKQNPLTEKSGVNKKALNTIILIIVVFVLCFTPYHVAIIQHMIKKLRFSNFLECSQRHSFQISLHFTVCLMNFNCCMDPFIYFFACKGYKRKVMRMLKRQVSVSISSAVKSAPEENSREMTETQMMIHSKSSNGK
EBI2 conf: EBI2 (human) antagonism, single concentration confirmation | EBI2 beta-arrestin luminescence, 7a,25-OHC antagonism | shares compounds with EBI2 block | AID 651997 | 2,400 compounds, 29% hits | inhibition, % at 5 µM;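 active = inhibition of at least 50%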
EBI2 ag: activates EBI2, counter-screen for EBI2 antagonists | shares compounds with EBI2 block | EBI2-expressing cells, agonist mode, luminescence, 60 min; 0% vehicle, 100% 7α,25-dihydroxycholesterol control | activation, % at 5 µM | 2,400 tested, under 10 active;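 active = activation of at least 50%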
bGal counter: beta-galactosidase inhibition counter-screen. shares compounds with EBI2 block. purified beta-galactosidase, luminescent Galacton Star, 15 min. inhibition, % at 5 µM. 2,400 compounds, 1% hits. AID 652176;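 active = replicate-average signal at least 3 plate SD below neutral wells, shown as high inhibition, flagging enzyme-inhibiting false positives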;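 note: 0% = DMSO wells with enzyme and 100% = wells lacking enzyme; higher means stronger loss of beta-gal luminescence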
* = called active by the depositor.

What do the screens show for `CC(CC(=O)Nc1ccc2c(c1)c(=O)n(C)n2-c1ccccc1F)c1ccccc1` (stereo unspecified)?
SENP8 block-1: -495; EBI2 block: 5

How did COc1ccc(OCC(=O)N2CCN(S(=O)(=O)c3ccc(Cl)cc3)CC2)cc1 do in these assays?
SENP6 inh: -19; AHR act: 0; SENP7 inh: 0; SENP8 block-1: 8; SENP8 block-2: -7; EBI2 block: 71*; EBI2 conf: 58*; EBI2 ag: 0; bGal counter: 5

Results for CC(C)CCNc1nnnc2c1sc1nc(N3CCOCC3)c3c(c12)CC(C)(C)SC3 ?
SENP6 inh: -15; AHR act: -3; SENP7 inh: 6; SENP8 block-1: -98; SENP8 block-2: -2; EBI2 block: 52*; EBI2 conf: 43; EBI2 ag: -2; bGal counter: -3

Results for COc1cccc(OC)c1C(=O)N1CCN(C(=O)c2ccc(-c3ccccc3)cc2)CC1 ?
SENP6 inh: 16; AHR act: 1; SENP7 inh: 5; SENP8 block-1: 6; SENP8 block-2: -2; EBI2 block: 78*; EBI2 conf: 23; EBI2 ag: 0; bGal counter: -14

How did O=C(CSc1ccccn1)N/N=C/c1ccccc1[N+](=O)[O-] do in these assays?
SENP6 inh: -15; AHR act: 4; SENP7 inh: 0; SENP8 block-1: 6; SENP8 block-2: -13; EBI2 block: -8

What do the screens show for `CN(C)/C=N/c1sc2c(c1C#N)CCC2`?
SENP6 inh: -23; AHR act: -1; SENP7 inh: -11; SENP8 block-1: 17; SENP8 block-2: -11; EBI2 block: 9

How did Cc1cccc(N(C(=O)c2snc(C(N)=O)c2N)C(C(=O)NC2CCCC2)c2ccc(C)o2)c1 (stereo unspecified) do in these assays?
SENP6 inh: -10; AHR act: 11; SENP7 inh: 2; SENP8 block-1: -315; SENP8 block-2: 4; EBI2 block: 51*; EBI2 conf: 56*; EBI2 ag: 0; bGal counter: -16

How did O=C(/C=C/c1ccc([N+](=O)[O-])cc1)N1CCN(S(=O)(=O)c2ccccc2)CC1 do in these assays?
SENP6 inh: 2; AHR act: 2; SENP7 inh: -3; SENP8 block-1: 13; SENP8 block-2: -14; EBI2 block: 90*; EBI2 conf: 61*; EBI2 ag: -1; bGal counter: -13

Results for O=C(CN1CCC(n2nnc3cc(C(F)(F)F)ccc32)CC1)NCc1cccs1 ?
SENP6 inh: 0; AHR act: -5; SENP7 inh: 0; SENP8 block-1: 21; SENP8 block-2: 5; EBI2 block: 58*; EBI2 conf: 37; EBI2 ag: 1; bGal counter: 8

What do the screens show for `CC(=O)c1ccc(N2CCN(C(=O)c3ccc(NC4=NC5CS(=O)(=O)CC5S4)cc3)CC2)cc1` (stereo unspecified)?
SENP6 inh: -2; AHR act: 0; SENP7 inh: -5; SENP8 block-1: -98; SENP8 block-2: 1; EBI2 block: 3

How did O=C(NCCO)c1ccc2c3n(nc2c1)-c1ccccc1CO3 do in these assays?
SENP6 inh: 21; AHR act: -5; SENP7 inh: 9; SENP8 block-1: -202; SENP8 block-2: 24; EBI2 block: 4

Results for COc1ccc(C2=NN(c3ccccc3)C(c3ccc(OC)c(OC)c3)C2)cc1 (stereo unspecified) ?
SENP6 inh: 21; AHR act: 3; SENP7 inh: -13; SENP8 block-1: -304; SENP8 block-2: -2; EBI2 block: 5

How did COc1ccc(CNC(=O)NC(C)(C)c2cccc(C(C)(C)NC(=O)NCc3ccc(OC)cc3)c2)cc1 do in these assays?
SENP6 inh: 5; AHR act: 0; SENP7 inh: 7; SENP8 block-1: 15; SENP8 block-2: 2; EBI2 block: 3

How did N#Cc1c(Nc2ccccc2)c(/C=N/N=C/c2ccccc2)c[nH]c1=O do in these assays?
SENP6 inh: -21; AHR act: 17; SENP7 inh: -1; SENP8 block-1: 16; SENP8 block-2: -6; EBI2 block: 96*; EBI2 conf: 85*; EBI2 ag: -2; bGal counter: -6

What do the screens show for `Cc1ccc(NCCNc2ccc(C)cc2)cc1`?
SENP6 inh: -14; AHR act: -1; SENP7 inh: 4; SENP8 block-1: 8; SENP8 block-2: -3; EBI2 block: 47*; EBI2 conf: 58*; EBI2 ag: 3; bGal counter: 0

What do the screens show for `Cc1cc(C)c2c3c(c(-c4ccccc4)n2n1)c(=O)n(C)c(=O)n3C`?
SENP8 block-1: 22; EBI2 block: -11

How did CCc1cccc2c1NC(=O)C21N2CCCC2C(C(=O)c2ccc3ccccc3c2)C12C(=O)Nc1ccccc12 (stereo unspecified) do in these assays?
SENP6 inh: 2; AHR act: 12; SENP7 inh: 1; SENP8 block-1: 4; SENP8 block-2: 1; EBI2 block: 55*; EBI2 conf: 23; EBI2 ag: 0; bGal counter: 9

What do the screens show for `COc1ccccc1N1CCN(C(=O)/C=C/c2ccco2)CC1`?
SENP6 inh: 8; AHR act: 4; SENP7 inh: 6; SENP8 block-1: 19; SENP8 block-2: -5; EBI2 block: 7

Results for CCOC(=O)Cc1csc(NC(=O)c2ccc(N3CCOCC3)cc2[N+](=O)[O-])n1 ?
SENP6 inh: 5; AHR act: -2; SENP7 inh: -10; SENP8 block-1: 20; SENP8 block-2: -12; EBI2 block: 5

How did CCOC(=O)C1CCN(C(=O)COc2cc(C)c(Br)cc2C)CC1 do in these assays?
SENP6 inh: -40; AHR act: 6; SENP7 inh: -6; SENP8 block-1: 6; SENP8 block-2: -9; EBI2 block: 71*; EBI2 conf: 37; EBI2 ag: 0; bGal counter: -5

How did Cc1c(C(=O)N2CCN(CCc3ccccn3)CC2)oc2ccc(Cl)cc12 do in these assays?
SENP6 inh: -15; AHR act: -1; SENP7 inh: 0; SENP8 block-1: -54; SENP8 block-2: 1; EBI2 block: 54*; EBI2 conf: 37; EBI2 ag: -1; bGal counter: 6

Results for CC1=CC(C)(C)Nc2ccc(OS(=O)(=O)c3ccc(C)cc3)cc21 ?
SENP6 inh: 11; AHR act: 11; SENP7 inh: 10; SENP8 block-1: 11; SENP8 block-2: 7; EBI2 block: 42*; EBI2 conf: 13; EBI2 ag: 0; bGal counter: 2
